Holding throughout (assay): HT-SELEX; high values mean tight binding
What all share (details): protein: recombinant; vector His6-GST; dsDNA, one strand shown

One experiment has as its target T1, SALL4 ZFC4 WT (HT-SELEX) (Mus musculus, UniProt Q8BX22 870-940).
T1 sequence: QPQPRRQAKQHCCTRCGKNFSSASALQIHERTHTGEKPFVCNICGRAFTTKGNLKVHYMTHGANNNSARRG
The method, boiled down:
(§1)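 Up to 6 cycles of selection were run in triplicate. In each, purified recombinant mouse SALL4 zinc finger cluster 4 (residues 870–940, 1 µg) was incubated with library DNA (1.5 µg first cycle, 200 ng later) in 100 µl of 10 mM Tris–HCl pH 7.5, 50 mM NaCl, poly(dI-dC), DTT for 10 min at room temperature, then complexes were captured on Ni2+ beads, washed and PCR-amplified; final pools were MiSeq-sequenced and scanned for 6-mers. Binding signal is each canonical k-mer's read fraction as fold change versus the initial random library.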

Experiment [1] deals with T2, SALL4 ZFC4 R900W (HT-SELEX) (Mus musculus, UniProt Q8BX22 870-940, R900W).
T2 sequence: T1 sequence with R31W
The method, boiled down:
as §1

The target in experiment [2] is T3, SALL4 ZFC4 G921D (HT-SELEX) (Mus musculus, UniProt Q8BX22 870-940, G921D).
T3 sequence: T1 sequence with G52D
Put shortly:
as §1

This note sets out measurements from publication PMC9838217, “Structure of SALL4 zinc finger domain reveals link between AT-rich DNA binding and Okihiro syndrome”.

Where a chain is given by its changes, count along the chain named.

On to CAGACC, for which the results for the binding signal (with SALL4 ZFC4 WT (HT-SELEX); in experiment [1]; in experiment [2]) were 0.367 ± 0.0114 fold-change vs cycle 0, 0.461 ± 0.0322 fold-change vs cycle 0 and 0.553 ± 0.0477 fold-change vs cycle 0, respectively.
For CACGTG, in that order: 0.391 ± 0.0518 fold-change vs cycle 0, 0.459 ± 0.0227 fold-change vs cycle 0 and 0.562 ± 0.0574 fold-change vs cycle 0.
For ATTGCA, in that order: 1.16 ± 0.0389 fold-change vs cycle 0, 1.12 ± 0.0435 fold-change vs cycle 0 and 1.18 ± 0.0324 fold-change vs cycle 0.
For AGGAAT, in that order: 1.52 ± 0.0788 fold-change vs cycle 0, 1.63 ± 0.0707 fold-change vs cycle 0 and 1.49 ± 0.113 fold-change vs cycle 0.
In the case of ATCGGA, the values for the binding signal (in the experiment with SALL4 ZFC4 WT (HT-SELEX); in experiment [1]; in experiment [2]) were 0.708 ± 0.0433 fold-change vs cycle 0, 0.804 ± 0.0524 fold-change vs cycle 0 and 0.928 ± 0.0274 fold-change vs cycle 0, respectively.
For AATATC, the values for the binding signal (with SALL4 ZFC4 WT (HT-SELEX); in experiment [1]; in experiment [2]) were 2.49 ± 0.203 fold-change vs cycle 0, 1.88 ± 0.0733 fold-change vs cycle 0 and 1.75 ± 0.14 fold-change vs cycle 0, respectively.
ACTTGA: the binding signal with SALL4 ZFC4 WT (HT-SELEX) came to 1.33 ± 0.0337 fold-change vs cycle 0; in experiment [1], 1.5 ± 0.0479 fold-change vs cycle 0; in experiment [2], 1.41 ± 0.0888 fold-change vs cycle 0.
For CGTCCA, in that order: 0.318 ± 0.0103 fold-change vs cycle 0, 0.381 ± 0.0253 fold-change vs cycle 0 and 0.504 ± 0.0811 fold-change vs cycle 0.
With GTCTCA, the binding signal was determined as 0.736 ± 0.016 fold-change vs cycle 0 with SALL4 ZFC4 WT (HT-SELEX), 0.879 ± 0.00912 fold-change vs cycle 0 in experiment [1] and 0.938 ± 0.0386 fold-change vs cycle 0 in experiment [2].
For GCAGTA, in that order: 0.609 ± 0.0122 fold-change vs cycle 0, 0.693 ± 0.0275 fold-change vs cycle 0 and 0.766 ± 0.032 fold-change vs cycle 0.
For CGACTC, in that order: 0.311 ± 0.0133 fold-change vs cycle 0, 0.391 ± 0.0309 fold-change vs cycle 0 and 0.53 ± 0.0873 fold-change vs cycle 0.
For AACAGG, in that order: 0.801 ± 0.0521 fold-change vs cycle 0, 0.937 ± 0.0272 fold-change vs cycle 0 and 0.942 ± 0.0148 fold-change vs cycle 0.
On to ACGTAA, for which the binding signal came to 1.19 ± 0.0733 fold-change vs cycle 0 with SALL4 ZFC4 WT (HT-SELEX), 1.3 ± 0.0477 fold-change vs cycle 0 in experiment [1] and 1.21 ± 0.0842 fold-change vs cycle 0 in experiment [2].
For ATTAAA, in that order: 3.73 ± 0.281 fold-change vs cycle 0, 2.54 ± 0.18 fold-change vs cycle 0 and 2.14 ± 0.26 fold-change vs cycle 0.
For AAAGAT, in that order: 2.08 ± 0.0847 fold-change vs cycle 0, 2.1 ± 0.102 fold-change vs cycle 0 and 1.84 ± 0.163 fold-change vs cycle 0.
Consider CGTGTA, for which the binding signal with SALL4 ZFC4 WT (HT-SELEX) came out at 0.651 ± 0.0387 fold-change vs cycle 0; in experiment [1], 0.756 ± 0.0247 fold-change vs cycle 0; in experiment [2], 0.812 ± 0.0246 fold-change vs cycle 0.
For ACGGGA, in that order: 0.422 ± 0.0189 fold-change vs cycle 0, 0.506 ± 0.0223 fold-change vs cycle 0 and 0.583 ± 0.0299 fold-change vs cycle 0.
For CATTCG, in that order: 0.667 ± 0.027 fold-change vs cycle 0, 0.769 ± 0.0521 fold-change vs cycle 0 and 0.847 ± 0.0186 fold-change vs cycle 0.
For AATTCG, in that order: 0.945 ± 0.024 fold-change vs cycle 0, 1.008 ± 0.0043 fold-change vs cycle 0 and 1.07 ± 0.0346 fold-change vs cycle 0.
On to AAACCC, for which the binding signal was found to be 0.691 ± 0.0592 fold-change vs cycle 0 with SALL4 ZFC4 WT (HT-SELEX), 0.77 ± 0.0294 fold-change vs cycle 0 in experiment [1] and 0.845 ± 0.0633 fold-change vs cycle 0 in experiment [2].
Take ATTACC: the binding signal in the experiment with SALL4 ZFC4 WT (HT-SELEX) turned out to be 1.49 ± 0.0761 fold-change vs cycle 0; in experiment [1], 1.51 ± 0.105 fold-change vs cycle 0; in experiment [2] it was 1.43 ± 0.105 fold-change vs cycle 0.
For ACCTGG, the binding signal in the experiment with SALL4 ZFC4 WT (HT-SELEX) amounted to 0.46 ± 0.021 fold-change vs cycle 0; in experiment [1], 0.537 ± 0.0102 fold-change vs cycle 0; in experiment [2], 0.635 ± 0.0393 fold-change vs cycle 0.
As for CTTTGC, the binding signal with SALL4 ZFC4 WT (HT-SELEX) stood at 0.581 ± 0.0144 fold-change vs cycle 0; in experiment [1], 0.663 ± 0.0189 fold-change vs cycle 0; in experiment [2], 0.743 ± 0.024 fold-change vs cycle 0.
For GCACAC, in that order: 0.35 ± 0.011 fold-change vs cycle 0, 0.453 ± 0.0146 fold-change vs cycle 0 and 0.583 ± 0.0993 fold-change vs cycle 0.
In the case of AGAGAG, the binding signal with SALL4 ZFC4 WT (HT-SELEX) was 0.922 ± 0.0426 fold-change vs cycle 0; in experiment [1], 1.09 ± 0.0215 fold-change vs cycle 0; in experiment [2], 1.14 ± 0.0249 fold-change vs cycle 0.
For GACTGC, in that order: 0.3204 ± 0.00172 fold-change vs cycle 0, 0.399 ± 0.0161 fold-change vs cycle 0 and 0.525 ± 0.0461 fold-change vs cycle 0.
For ACATCA, in that order: 1.32 ± 0.0619 fold-change vs cycle 0, 1.42 ± 0.0539 fold-change vs cycle 0 and 1.37 ± 0.0921 fold-change vs cycle 0.
In the case of AAACTT, the binding signal with SALL4 ZFC4 WT (HT-SELEX) came out at 1.81 ± 0.119 fold-change vs cycle 0; in experiment [1], 1.89 ± 0.128 fold-change vs cycle 0; in experiment [2] it was 1.68 ± 0.174 fold-change vs cycle 0.
In the case of AGTTAG, the binding signal amounted to 1.428 ± 0.0117 fold-change vs cycle 0 with SALL4 ZFC4 WT (HT-SELEX), 1.56 ± 0.0647 fold-change vs cycle 0 in experiment [1] and 1.46 ± 0.0871 fold-change vs cycle 0 in experiment [2].
With ATCGAA, the binding signal with SALL4 ZFC4 WT (HT-SELEX) came out at 1.17 ± 0.0408 fold-change vs cycle 0; in experiment [1], 1.16 ± 0.0416 fold-change vs cycle 0; in experiment [2], 1.2 ± 0.0145 fold-change vs cycle 0.
